Compound activity as filed in PubChem.
ERK AVP block: qHTS Assay for Inhibitors of the ERK Signaling Pathway using a Homogeneous Screening Assay; HEK293-V1b, vasopressin-stimulated pERK AlphaScreen; Potency, µM (titrated, usually from 57.5 µM), inactives show at the top dose activity, negative = inhibition, hits mostly inhibitors; 72,000 tested, 0.99% active; further: on the % scale 0 is the no-effect control and ±100 the full control effect; nearly all actives have a fitted effect of over 55% in size
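Overnight-seeded V1b-HEK293 cells in 1% FBS got compound, then vasopressin (25 nM final, 5 min, 37C), then lysis buffer. AlphaScreen detection of phospho-ERK; activity normalized to basal and full-stimulation controls.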
TSHR agonist: qHTS Assay for Agonists of the Thyroid Stimulating Hormone Receptor; HEK293-CNG-TSHR cells (CNG channel as cAMP sensor), membrane potential dye, cAMP; AID 926, 2007; Potency, µM (series often up to 57.1 µM), inactives show at the top dose activation, usual class: activators; 73,000 tested, 0.48% active; active means well fitted activation curve with a large enough effect in the main read-out, with a control signal flat, not every such curve was filed as active; inconclusive means small, poorly fitted or top-dose-only effect, or a change in a side signal; inactive means no such curve, though single readings can be large or run the other way; % of control where 0% means no effect;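 further: the control signal comes from parental cells without the receptor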
Target sequence (P16473 whole entry, looked up): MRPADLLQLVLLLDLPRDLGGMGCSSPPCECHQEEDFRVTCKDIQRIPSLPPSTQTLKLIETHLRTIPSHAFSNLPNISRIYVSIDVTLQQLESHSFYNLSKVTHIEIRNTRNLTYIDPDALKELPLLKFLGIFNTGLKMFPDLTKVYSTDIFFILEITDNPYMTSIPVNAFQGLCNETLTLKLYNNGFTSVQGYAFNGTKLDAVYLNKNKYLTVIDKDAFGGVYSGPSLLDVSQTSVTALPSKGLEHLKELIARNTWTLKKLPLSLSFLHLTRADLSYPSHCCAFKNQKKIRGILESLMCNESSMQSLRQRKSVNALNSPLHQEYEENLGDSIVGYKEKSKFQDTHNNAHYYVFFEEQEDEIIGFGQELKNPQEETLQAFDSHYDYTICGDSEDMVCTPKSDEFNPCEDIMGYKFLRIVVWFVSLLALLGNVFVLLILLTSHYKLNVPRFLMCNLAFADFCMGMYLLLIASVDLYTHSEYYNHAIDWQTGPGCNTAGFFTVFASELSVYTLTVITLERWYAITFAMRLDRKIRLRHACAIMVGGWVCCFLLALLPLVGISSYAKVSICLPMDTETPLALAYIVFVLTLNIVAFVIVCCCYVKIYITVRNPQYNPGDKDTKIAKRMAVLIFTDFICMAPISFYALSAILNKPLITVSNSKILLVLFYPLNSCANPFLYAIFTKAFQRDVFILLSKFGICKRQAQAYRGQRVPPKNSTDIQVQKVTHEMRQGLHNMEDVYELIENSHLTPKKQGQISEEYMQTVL
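HEK 293 cells stably expressing TSHR and a cAMP-gated CNG channel; parental CNG-only cells as counterscreen. Cells preloaded 60 min with membrane potential dye plus 100 uM RO 20-1724, then compound 30 min; fluorescence read at 590 nm.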
CRE Fsk mod: Cell signaling CRE-BLA (Fsk stim); CHO CRE-bla reporter (cAMP response element driving beta-lactamase), forskolin EC10, beta-lactamase ratio; Potency, µM (highest dose often 38.2 µM), inactives show at the top dose activity change, negative = inhibition, actives largely listed as activators; 71,000 tested, 2.5% active; active means well fitted activation curve with a large enough effect in the signal ratio, with a control signal flat, not every such curve was filed as active; inconclusive means small, poorly fitted or top-dose-only effect, or effect the other way, or a change in a side signal; the % refers to the signal ratio; further: % of control where 0% means no effect
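qHTS titration format; CRE-bla CHO reporter; stimulus EC10 NKH 477, a water-soluble forskolin. Read: CCF4 460/530 nm ratio. Potency expressed as AC50 for activators or inhibitors.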
HEK293 cAMP ctrl: qHTS Assay for Agonists of the Thyroid Stimulating Hormone Receptor: Activators of Intracellular cAMP Concentrations in Parental HEK 293. parental HEK293 CNG cAMP sensor, membrane potential fluorescence. Potency, µM (titrated, usually from 57.1 µM), without a hit: at the highest dose activation, usual class: activators. AID 938, 2007. 73,000 tested, 2.5% active; further: % of control where 0% means no effect; nearly all actives have a fitted effect of over 55% in size
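Counterscreen for endogenous-receptor signalling: CNG-channel HEK 293 cells report cAMP rise by membrane depolarization. After 60 min dye equilibration with 100 uM RO 20-1724, compounds incubated 30 min before bottom-read fluorescence at 590 nm.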
Tau filament bind: qHTS Assay for Tau Filament Binding; recombinant tau filaments, thioflavin S fluorescence, 15 h; filaments grown with octadecylsulfate alongside compound; Potency, µM (highest dose often 57.1 µM), for the others: at the highest dose activity change, negative = inhibition; 71,000 tested, 2% active;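 further: on the % scale 0 is the no-effect control and ±100 the full control effect; actives lower thioflavin S fluorescence by blocking filaments or displacing dye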
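Recombinant tau protein (human, 1 uM final) plus 30 uM ODS in HEPES pH 7.4 with NaCl, DTT and thioflavine S. Compound present from the start; fluorescence at 510 nm after 15 h, 37 C.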
* = called active by the depositor; i = inactive; u = inconclusive; x = not tested or not shown; [ ] = remark or other dose. Hits are enriched below; roughly 7.6% of the tested compounds scored in any of these assays. Unless noted, the call rests on the fitted dose curve; in most records, active means well fitted curve in the direction sought with a large enough effect; inconclusive means small, poorly fitted or top-dose-only effect, or another doubt; inactive means no such curve, though single readings can be large; an effect the other way counts as inactive or inconclusive. Potency means the concentration at half of the fitted maximal effect.

SMILES	ERK AVP block	TSHR agonist	CRE Fsk mod	HEK293 cAMP ctrl	Tau filament bind
O=C(Nc1cccc(F)c1)N1CCC2(CC1)CCN(C(=O)c1cnccn1)CC2	-6%	-2%	-2%	-7%	12%
CC(C)=CCC/C(C)=C/CO/N=C1/C[C@@H](O)[C@@H](O)[C@@H]2[C@@H]3C(=O)N(Cc4ccccc4)C(=O)[C@H]3CC[C@H]12	13%[11.5 µM]	x	x	-6%[11.4 µM]	x
COc1ccc(/C=C/N(CCc2ccc(OC)c(OC)c2)C(=O)c2ccccn2)cc1	20%[11.5 µM]	5%[11.4 µM]	x	15%[11.4 µM]	x
C#CCSc1nc(-c2cccs2)ccc1C#N	17%	u	7.9µM*	u	-22%
CCOc1ccc2nc(NC(=O)COC)sc2c1	-10%	4%	13%	-1%	-4%
COc1ccccc1CNc1ccnc(-c2ccc(N(C)C)cc2)n1	u	25%	13µM*	5%	49%
CCC(C)(C)n1nnnc1C(c1ccc(C)cc1)N1CCCC1 (stereo not given)	6%	u	-1%	25µM*	6%
CCOC(=O)N/N=C1/C[C@@H](O)[C@@H](O)[C@@H]2[C@@H]3C(=O)N(Cc4ccc5c(c4)OCO5)C(=O)[C@H]3CC[C@H]12	0%[11.5 µM]	-6%[11.4 µM]	x	2%[11.4 µM]	x
CCn1c2ccccc2c2nnc(SCC(=O)Nc3ncccn3)nc21	-24%	-3%[11.4 µM]	10µM*	-11%	-20%
COc1ccccc1-c1nc(S(=O)(=O)c2ccc(Cl)cc2)c(N(C)C)o1	-2%	u	6%	u	11%
CC(=O)N1CCN(c2ccc(Nc3ncnc4c3oc3ccccc34)cc2)CC1	20µM*	-10%	-5%	4%	25µM*
COc1ccc(Nc2cc(C(=O)NCCCN3CCN(C)CC3)c3ccccc3n2)cc1OC	16%	u	-3%	u	16µM*
C=CCOc1ccc(C2c3c(oc4ccccc4c3=O)C(=O)N2CCCN2CCOCC2)cc1 (stereo not given)	-9%	7%	-14%	18%	u
CCOC(=O)c1sc(NC(=O)CSc2nncs2)c(C(=O)OCC)c1C	-2%	u	3.2µM*	25µM*	39%
CCC(c1nnnn1Cc1ccc2c(c1)OCO2)N1CCN(c2ccc(OC)cc2)CC1 (stereo not given)	-26%	u	1%	u	-27%
COc1cccc([C@H](O)Cn2cc(-c3cccc(CON=C(C)C)c3)nn2)c1	6%[11.5 µM]	8%[11.4 µM]	x	6%[11.4 µM]	x
CCNc1ncc2nc(CCc3ccccc3)c(=O)n(C[C@H]3CCCO3)c2n1	-29%	15%	u	16%	11%
CCNc1ncc2nc(-c3ccc(OC)cc3)c(=O)n(-c3ccc(OC)cc3)c2n1	-18%	u	u	32µM*	i
CC1=NN(c2ccccc2)C(=O)[C@@H]1N=Nc1ccc(S(N)(=O)=O)cc1	4%[11.5 µM]	-22%[11.4 µM]	4%[7.6 µM]	-22%[11.4 µM]	4µM*
Oc1ccc(-c2nc(-c3ccc(F)cc3)c(-c3ccncc3)[nH]2)cc1	7.9µM*	u	u	-40%	u
Cc1c(C(=O)OCC(C)C)[nH]c2c1C(=O)CC(c1ccco1)C2 (stereo not given)	u	u	1.6µM*	u	70%
COc1cccc(Cn2c(=O)c(CCc3ccccc3)nc3cnc(OC)nc32)c1	8%	u	13µM*	16µM*	-12%
O=C(O)c1cc(-c2ccccc2)c(N2CCOCC2)s1	11%	12%	u	12%	-6%
O=S(=O)(Nc1ccc(S(=O)(=O)N2CCCCC2)cc1)c1cccs1	-24%	-4%	0%	19%	2%
O=c1c(-c2ccccc2)nc2cnc(N3CCNCC3)nc2n1-c1ccccc1	14%	-9%	u	10%	4%
SMILES	ERK AVP block	TSHR agonist	CRE Fsk mod	HEK293 cAMP ctrl	Tau filament bind
COc1cccc(OC)c1C(=O)Nn1c(C2CCC2)nc2ccccc2c1=O	-26%	u	-1%	25µM*	10%
CCC(c1nnnn1Cc1ccc2c(c1)OCO2)N1CCN(c2ccccc2)CC1 (stereo not given)	10%	u	-4%	16µM*	4%
COC(=O)c1ccc(C(NC(=O)OCc2ccccc2)/C(=C/[C@@H](C)C(=O)NCC2CC2)c2cccnc2)cc1 (stereo not given in full)	-4%	19%	-19%	15%	16%
O=C1C=C(NCc2ccco2)C2(CCCCC2)O1	-18%	u	1%	u	13%
COc1ccccc1-c1ccc2ncnc(Nc3ccccc3)c2c1	-7%	u	u	16µM*	63%
C=CC1=C(C)C2=NC1=CC1=NC(=CC3=NC(=CC4=NC(=C2)C(C)=C4CCC(=O)O)C(CCC(=O)O)=C3C)C(C=C)=C1C.[Zn]	10%	u	u	-30%	0.79µM*
Cc1nc(SCC(=O)NCc2ccco2)c2oc3ccccc3c2n1	-23%	10%	u	11%	-1%
Cc1nc(N2CCOCC2)c2nc(-c3ccccc3)n(CCN3CCCCC3)c2n1	-6%	10%	3%	9%	7%
CCCC(c1nnnn1Cc1ccc(OC)cc1)N1CCN(c2ccccc2OC)CC1 (stereo not given)	6%	u	1%	25µM*	-8%
COc1ccccc1-c1noc(-c2ccccc2C(=O)Nc2ccccc2)n1	-3%	u	-20%	25µM*	322%
CCCCn1c(NC(C)CC)nc2c1c(=O)[nH]c(=O)n2C (stereo not given)	-24%	4%	10µM*	10%	-16%
O=C(c1oc2ccccc2c1CSCc1ccccc1)N1CCN(c2ncccn2)CC1	5µM*	u	u	10µM*	24%
CCOC(=O)CC(=O)CSc1ccc2nnc(-c3cccc(F)c3)n2n1	5%	6%[11.4 µM]	u	7%	-2%
CCCN1C[C@H](CSC)C[C@H]2c3cccc4[nH]cc(c34)C[C@@H]21	-5%[25.7 µM]	u	-23%	5%	89%
CC(C)c1ccccc1OCCCCCNCCO	-9%	19%	8%	19%	13µM*
Cc1ccc(-n2nnc3c(=O)n(Cc4cccc(C)c4)cnc32)cc1	x	x	u	12%	88%
CCCCOC(=O)CSc1nc2c(cc1C#N)C(=O)CC(C)(C)C2	36%	u	5%	20µM*	-18%
CCc1nc(N)c(C#N)c(-c2cccn2C)c1C	u	6%	13µM*	6%	-2%
Cc1ccccc1-c1cncnc1NCc1cccnc1	u	4%	-6%	11%	-9%
